Laboratory results taken from the supplement of paper PMC11219838.
Values without a mark were called inactive.

Test system: Caenorhabditis elegans dauer (daf-2(e1370))
Test: proportion of mobile C. elegans dauer larvae relative to DMSO control (fraction of DMSO control); higher = more viable, less nematicidal, active = 0.63 or less; extreme values may be limits of the assay
Conditions: 60 µM; 5 days; temperature: 20 °C
Procedure, shortened: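 Compound was added by pinning to 60 µM final, giving 0.6% v/v DMSO, in 96-well plates containing about 20 C. elegans dauers per well in liquid NGM. These dauers came from synchronized larvae held on MYOB plates with E. coli OP50 for 48 h at 25 °C. Plates were sealed and shaken at 200 rpm at 20 °C for 5 days. Under a dissection microscope, the proportion of mobile worms was scored relative to DMSO wells, and two biological replicates were averaged.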

SMILES	proportion of mobile C. elegans dauer larvae
O=C(CSc1nnc(-c2cccc(Cl)c2)o1)N1CCCCC1	1
Cc1ccccc1OCc1nc(-c2cccc(C(F)(F)F)c2)no1	1
O=C(NC1CCCCC1)c1ccccc1-c1nc(-c2ccc(F)cc2)no1	1
CCc1cccc(C)c1NC(=O)CSc1nnc(-c2ccccc2)o1	1

Test system: Ditylenchus dipsaci
Test: proportion of mobile D. dipsaci (mixed stage) relative to DMSO control (fraction of DMSO control); higher = more viable, less nematicidal, active = 0.86 or less; extreme values may be limits of the assay
Conditions: 60 µM; 5 days; temperature: 20 °C
Procedure, shortened: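 Mobility, expressed relative to DMSO controls, is the mean of two biological replicates. The test organisms were D. dipsaci grown on pea plants in Gamborg B-5 agar and extracted into water by filter funnel, with about 20 added per well of a 96-well plate in distilled water. Compound was pinned to 60 µM final (0.6% v/v DMSO), plates were sealed and shaken at 200 rpm for 5 days at 20 °C, and mobile worms were scored under a microscope once 2 µL 1 M NaOH had been added.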

SMILES	proportion of mobile D. dipsaci
COc1ccc(-c2noc(CSc3ccc(C)cc3)n2)cc1	1
Ic1ccc(-c2nc(-c3cccnc3)no2)cc1	1
c1coc(-c2nnc(-c3ccco3)o2)c1	1
CCCOc1ccc(-c2nc(-c3ccncc3)no2)cc1	1
c1cncc(-c2noc(-c3cccc4ccccc34)n2)c1	1
Cc1ccc(-c2noc(-c3ccc(Br)cc3)n2)cc1	1
FC(F)(F)c1cccc(-c2noc(-c3cccnc3)n2)c1	0.914
COc1ccc(-c2noc(CSc3nc(C)cc(C)n3)n2)cc1	0.833 (active)
COc1ccc(-c2nc(C3CCCCC3)no2)cc1	1
COc1ccccc1-c1nnc(SCc2ccccc2C#N)o1	1
Cc1cc(C)c(C)c(OCc2nc(-c3ccccc3)no2)c1	1
Clc1ccc(OCc2nc(-c3cccs3)no2)cc1	1
Cc1ccc(-c2noc(COc3ccc(Cl)cc3C)n2)cc1	1
O=C(CSc1nnc(-c2ccccc2)o1)Nc1cccc(Cl)c1	1
Cc1cccc(OCc2nc(-c3ccc(Br)cc3)no2)c1	1
O=C(CSc1nnc(-c2ccccc2)o1)Nc1cccc(Br)c1	1
Cc1ccc(-c2nnc(SCc3ccccc3F)o2)cc1	1
COc1ccccc1-c1nc(-c2ccccc2Cl)no1	1
CC(C)Oc1ccc(-c2nc(-c3ccccc3)no2)cc1	1

SMILES	proportion of mobile D. dipsaci
COc1cccc(NC(=O)c2ccccc2-c2nc(-c3ccc(F)cc3)no2)c1	1
Cc1ccc(C)c(-c2nc(-c3ccc(Cl)cc3)no2)c1	1
Brc1ccccc1-c1nc(-c2ccccn2)no1	1
Cc1cc(OCc2nc(-c3ccncc3)no2)c(C)c(C)c1Br	1
Brc1ccc(-c2noc(CSc3ccccc3)n2)cc1	1
CCOc1ccccc1-c1nnc(SCC(=O)NC(C)CC)o1 (configuration not stated)	1
COc1ccccc1-c1noc(-c2ccccc2C)n1	1
COc1ccccc1-c1nnc(SCc2ccc(F)cc2)o1	1
Cc1ccc(C(=O)Nc2ccccc2-c2nc(-c3ccncc3)no2)cc1C	1
Cc1ccc(CSc2nnc(-c3ccncc3)o2)cc1	0.75 (active)
COc1ccc(-c2nc(-c3ccc(C(F)(F)F)cc3)no2)cc1	1
COc1ccc(-c2nnc(SCC(=O)Nc3ccc(Br)c(C)c3)o2)cc1	1
COc1cccc(-c2noc(-c3cccc(F)c3)n2)c1	1
Clc1cc(Br)ccc1OCc1nc(-c2ccncc2)no1	1
Cc1cccc(-c2noc(C3CCCCC3)n2)c1	1
O=C(CSc1nnc(-c2cccc(Cl)c2)o1)N1CCCCC1	1
Cc1ccccc1OCc1nc(-c2cccc(C(F)(F)F)c2)no1	1
O=C(NC1CCCCC1)c1ccccc1-c1nc(-c2ccc(F)cc2)no1	1
CCc1cccc(C)c1NC(=O)CSc1nnc(-c2ccccc2)o1	1
